# PK Bst: alters activity of Bacillus stearothermophilus pyruvate kinase. AID 361. actives 1.2% (n = 51,000). purified pyruvate kinase, luminescence ATP production; ribose 5-phosphate activator present at AC10. Potency, µM; in the data active = potency below about 11 µM; inconclusive = mostly about 12 µM to 25 µM;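 the screen sought inhibitors and activators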;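 note: scaled between full activation by ribose 5 phosphate and full inhibition by luteolin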
# HEK293 cAMP cs: parental HEK293 cAMP activation (counter-screen); AID 938; parental HEK293 CNG cAMP sensor, membrane potential fluorescence; Potency, µM (top dose mostly 57.1 µM), for inactives: at the highest dose activation, actives largely listed as activators; actives 2.5% (n = 73,000); note: % of control where 0% means no effect; nearly all actives have a fitted effect of over 55% in size
#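 Counterscreen for endogenous-receptor signalling: CNG-channel HEK 293 cells report cAMP rise by membrane depolarization. After 60 min dye equilibration with 100 uM RO 20-1724, compounds incubated 30 min before bottom-read fluorescence at 590 nm.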
# TSHR ag: activates the human thyroid stimulating hormone receptor. P16473. HEK293-CNG-TSHR cells (CNG channel as cAMP sensor), membrane potential dye, cAMP. Potency, µM (highest dose often 57.1 µM), for the others: top-dose activation, usual class: activators. actives 0.48% (n = 73,000); active = well fitted activation curve with a large enough effect in the main read-out, with a control signal flat, not every such curve was filed as active; inconclusive = small, poorly fitted or top-dose-only effect, or a change in a side signal; inactive = no such curve, though single readings can be large or run the other way; % of control where 0% means no effect;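 note: the control signal comes from parental cells without the receptor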
# Target sequence (P16473 whole entry, looked up): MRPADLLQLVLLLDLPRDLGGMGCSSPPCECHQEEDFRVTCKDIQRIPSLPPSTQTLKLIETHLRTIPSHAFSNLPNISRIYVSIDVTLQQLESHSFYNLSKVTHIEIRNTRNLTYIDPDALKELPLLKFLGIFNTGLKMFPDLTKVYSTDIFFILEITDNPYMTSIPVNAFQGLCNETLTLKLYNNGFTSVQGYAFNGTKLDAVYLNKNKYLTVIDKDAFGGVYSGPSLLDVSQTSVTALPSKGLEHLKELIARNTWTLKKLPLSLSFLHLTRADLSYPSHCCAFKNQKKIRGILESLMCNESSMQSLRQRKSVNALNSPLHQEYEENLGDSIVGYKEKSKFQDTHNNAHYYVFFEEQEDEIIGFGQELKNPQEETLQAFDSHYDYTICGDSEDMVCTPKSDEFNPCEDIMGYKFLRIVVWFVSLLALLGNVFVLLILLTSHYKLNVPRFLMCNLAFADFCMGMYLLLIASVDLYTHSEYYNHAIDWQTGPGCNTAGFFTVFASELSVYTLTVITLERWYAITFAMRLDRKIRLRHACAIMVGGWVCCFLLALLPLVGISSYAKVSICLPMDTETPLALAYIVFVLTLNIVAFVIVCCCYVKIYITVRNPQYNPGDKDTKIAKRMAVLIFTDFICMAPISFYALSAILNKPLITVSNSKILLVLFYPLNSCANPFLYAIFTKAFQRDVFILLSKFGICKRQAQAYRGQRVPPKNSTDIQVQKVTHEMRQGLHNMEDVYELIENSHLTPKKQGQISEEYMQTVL
#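 cAMP rise detected as CNG-channel membrane depolarization by fluorescent dye (emission 590 nm), 30 min after compound, following 60 min dye loading containing 100 uM RO 20-1724 at room temperature. Cells: TSHR/CNG HEK 293, with parental CNG HEK 293 as control.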
# FLuc inh: inhibitors of firefly luciferase | Potency, µM (titrated, usually from 57.1 µM), for inactives: at the highest dose activity change, negative = inhibition, most hits filed as inhibitors | P08659 | purified firefly luciferase, luminescence, 8 min | actives 2.2% (n = 72,000) | AID 411; note: % is set by controls: 0 for no effect and ±100 for the full control effect; nearly all actives have a fitted effect of over 40% in size
#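 qHTS concentration-response profiling: light output of P. pyralis luciferase with luciferin and 10 uM ATP, imidazole buffer pH 7.2. Read by luminescence after 8-min room-temperature incubation.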
# GBA activity: modulators of human glucocerebrosidase. P04062. purified enzyme, resorufin glucoside fluorescence (screen aimed at inhibitors), 20 min. Potency, µM. actives 1.1% (n = 48,000). AID 360; in the data active = potency below about 15 µM; inconclusive = mostly about 16 µM to 33 µM;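 note: the screen sought inhibitors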
#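 Normal human glucocerebrosidase (0.2 nM final) was assayed with resorufin β-D-glucopyranoside (30 uM final) in 50mM citric acid/KH2PO4, 10mM sodium taurocholate, 0.01% tween-20, pH 5.9. Compounds were titrated; fluorescence (Ex 548, Em 600) read after 20 min at RT.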
# * = called active by the depositor; i = inactive; ? = inconclusive; / = no result shown; ! = a repeat was not active; [ ] = another dose, or the depositor's remark. This is a sample that favours compounds with a hit; in the whole collection about 5.8% have one here. Unless noted, calls come from the whole dose curve; as a rule, active = well fitted curve in the direction sought with a large enough effect; inconclusive = small, poorly fitted or top-dose-only effect, or another doubt; inactive = no such curve, though single readings can be large; an effect the other way counts as inactive or inconclusive. Potency is the fitted concentration of half-maximal effect.
SMILES,PK Bst,HEK293 cAMP cs,TSHR ag,FLuc inh,GBA activity
CCN1C[C@@]2(C)CC[C@H](O)[C@@]34[C@@H]5C[C@H]6[C@H](O)[C@@H]5[C@](O)(C[C@@H]6OC)[C@H](C[C@@H]23)[C@H]14,/,1%,1%,2%[11.4 µM],/
COc1cc2cc(c1Cl)N(C)C(=O)C[C@H](OC(=O)C(C)C)[C@]1(C)O[C@@H]1[C@@H](C)[C@H]1C[C@](O)(NC(=O)O1)[C@@H](OC)/C=C\C=C(\C)C2,/,1µM*,?,3%[11.4 µM],/
CC1N(P(=O)(c2ccccc2)c2ccccc2)CC(O)(c2ccccc2)CC12CC2 (stereo unspecified),/,16µM*,?,/,/
COc1ccc2c(c1O)-c1cccc3c1[C@H](C2)N(C)CC3,/,13%,4%,3%,/
O=C(Nc1ccncc1)c1c(O)c2ccccc2n(Cc2ccccc2)c1=O,>26,/,/,2%[25.5 µM],/
C[C@H]1CC[C@@H]2[C@@H](C)C(=O)O[C@H]3O[C@@]4(C)CC[C@@H]1[C@]32OO4,/,11%,11%,1%[11.4 µM],/
COc1ccccc1OCCCn1cc(C(=O)c2ccco2)c2ccccc21,>57,32µM*,?,-6%,/
CN(C)C(=O)Oc1ccc(OC(=O)c2ccccc2)cc1,i,24%,-5%,16µM*,>77
CCCCCCn1c(O)c(C=NC2CCCCC2N)c(=O)[nH]c1=O (stereo unspecified),2.7*,6%,/,1.3µM*,>77
COc1cc2c(cc1OC)[C@]13CCN4CC5=CCO[C@@H]6CC(=O)N2[C@@H]1[C@H]6[C@@H]5C[C@H]43,/,8%,5%,0%[11.4 µM],/
CC(=O)c1c(C)nc2ccccc2c1N,2.5*,-7%,1%,3.2µM*,>77
COc1cc2c(cc1O)CCN[C@H]2C,/,3%,2%,0%[11.4 µM],/
O=C1CCCN1CC#CCN1CCCC1,/,29%,10%,25µM*!,/
N[C@H](Cn1oc(=O)[nH]c1=O)C(=O)O,/,10%,8%,1%,/
CCCCCP(=O)(O)c1ccccc1,/,6%,0%,2%,/
COc1ccc(P2(=O)Nc3ccccc3N2)cc1,/,3%,-18%,6.3µM*,>77
COC(=O)[C@@H]1C[C@@]1(C)[C@@H](NP(=O)(c1ccccc1)c1ccccc1)c1ccccc1,/,1.3µM*,?,/,/
CN1CC[C@@]2(c3cccc(O)c3)Cc3nc4ccccc4cc3C[C@H]2C1,/,23%,20%,25µM*,/
CN1C[C@@H](CS(=O)(=O)N(C)C)C[C@H]2c3cccc4c3c(cn4C)C[C@@H]21,/,11%,4%,2%,/
CC[C@@H]1CN2CC[C@@H]1C[C@H]2[C@@H](O)c1ccnc2ccc(OC)cc12,/,?,?,-3%[11.4 µM],/
O=C(CN1CCCC1=O)N1CCOCC1,>57,4%,-2%,0%,>77
CCC(=O)Nc1c(C)nn(C(=O)CC)c1C,>57,32µM*,?,-1%,>77
CCCC(=O)Nc1ccc(N2CCN(CC)CC2)c(Cl)c1,>57,6%,2%,0%,1.7*
O=C(Nc1cccnc1)c1c(O)c2c(n(Cc3ccccc3)c1=O)CCCC2,>57,13µM*,?,-2%,>77
CCN(CC)CCCN=Cc1c(O)n(Cc2ccc(F)cc2)c(=O)[nH]c1=O,/,6%,6%,13µM*,>77
SMILES,PK Bst,HEK293 cAMP cs,TSHR ag,FLuc inh,GBA activity
Cc1ccc2c(c1)C1CN(C)CCC1N2S(=O)(=O)c1ccccc1 (stereo unspecified),>57,9%,7%,1%,10*
NNc1c(C(N)=O)c2c(N)ncnc2n1[C@@H]1O[C@H](CO)[C@@H](O)[C@@H]1O,/,-6%[11.4 µM],2%[11.4 µM],3%[11.4 µM],/
Cc1nc2ccccc2c(=O)n1-n1cnnc1,>57,7%,-3%,-1%,>77
CN(C)c1ccc2c(c1)N=C(c1ccco1)OP2(=S)N1CCOCC1 (stereo unspecified),>57,25%,16µM*,-4%,>77
c1ccc(CN2CCC3(CCc4ccccc43)CC2)cc1,/,32µM*,?,0%,/
CN1C(=O)C(C2c3ccccc3C(=O)N2Cc2ccccc2)C(=O)N(C)C1=O (stereo unspecified),>57,3%,/,4%,12*
CN1CCN(c2ccc3nc(-c4ccc5nc(-c6ccc(O)cc6)[nH]c5c4)[nH]c3c2)CC1,/,6%[11.4 µM],3%[11.4 µM],4µM*,/
C=C(C)[C@H]1[C@H]2OC(=O)[C@@H]1[C@]1(O)C[C@H]3O[C@]34C(=O)O[C@H]2[C@]14C,/,6%,-2%,1%[11.4 µM],/
CCN(CC)CCCN=Cc1c(O)n(CCc2ccc(OC)c(OC)c2)c(=O)[nH]c1=O,>57,4%,/,1%,>77
CC[C@H]1[C@@H]2C[C@@H]3[C@@H]4N(C)c5ccccc5[C@@]45C[C@@H]([C@H]2[C@@H]5O)N3[C@@H]1O,/,?,?,2%[11.4 µM],/
CC(C)(C)[C@@]1(O)C[C@@H]2OC(=O)C[C@@]23C(=O)O[C@H]2OC(=O)[C@@H](O)[C@]231,/,-2%,-3%,1%[11.4 µM],/
O=C(Oc1ccc2ccccc2c1Cl)N1CCCC1,/,8%,-10%,16µM*,>77
CCCN1CCc2cccc3c2[C@@H]1Cc1ccc(O)c(O)c1-3,/,-2%,1%,-11%,/
Cc1ccc2nc3c(cc2c1)CC1(C(=O)N(C)C(=O)N(C)C1=O)C1CCCCN31 (stereo unspecified),?,8%,-4%,6.3µM*,>77
Cc1ccc2c(c1)C1CN(C)CCC1N2C(=O)c1ccc(Br)o1 (stereo unspecified),>57,17%,5%,-3%,>77
Cc1ccc2nc3c(cc2c1)CC1(C(=O)N(C)C(=O)N(C)C1=O)C1COCCN31 (stereo unspecified),/,5%,-2%,?,>77
CCCC/C=C/[C@@H](NP(=O)(c1ccccc1)c1ccccc1)c1ccccc1OC,/,2µM*,?,/,/
CC(C)[C@@]1(NC(=O)[C@@H]2C=C3c4cccc5[nH]cc(c45)C[C@@H]3N(C)C2)O[C@]2(O)[C@H]3CCCN3C(=O)[C@H](Cc3ccccc3)N2C1=O,/,-11%,-6%,-8%,/
Cc1ccc2nc(N3CCN(C)CC3)[nH]c2c1,/,20%,-2%,-28%,>77
